In PubChem BioAssay AID504444 (National Center for Advancing Translational Sciences (NCATS), 2011):
About 7,500 (2.1%) of roughly 360,000 compounds were called active. Not shown: some 20% with an inconclusive outcome. The call rests on the fitted dose curve; in most records, active means well fitted inhibition curve with a large enough effect; inconclusive means small, poorly fitted or top-dose-only effect, or effect the other way; inactive means flat fitted curve, though single readings scatter. Only a selection was taken, and actives are over-represented in it overall.

experiment: Nrf2 qHTS screen for inhibitors; details: A549 ARE-Fluc reporter, luciferase luminescence, 18-24 h; series mostly up to 46 µM; activity change, negative = inhibition: at the top concentration; further: nearly all actives have a fitted effect of over 60% in size
How it was run: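 A549 ARE_Fluc cells, 5000/well, 5% FBS OPTI-MEM; compounds in dose-response, 18-24 h at 37 °C/5% CO2; CellTiter-Fluor viability read (Ex 405/Em 525), then BugLite luciferase luminescence = Nrf2 activity.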
On the % scale 0 is the no-effect control and ±100 the full control effect; potency means the concentration at half of the fitted maximal effect.

SMILES | activity change, negative = inhibition | Potency
Cc1ccc(-c2noc(CSc3nnc(-c4ccc(Cl)cc4)n3C)n2)cc1 | -23.8% (inactive) | 
O=C(Nc1nnc(-c2ccccc2)o1)c1cccc(S(=O)(=O)N2CCOCC2)c1 |  | 20.6 µM (active)
CCCCOc1ccc(-c2ncc(C(=O)OCC)c(N)n2)cc1 | -13.9% (inactive) | 
CC(C)(C)n1nnnc1C(c1ccc(F)cc1)N1CCN(Cc2ccc3c(c2)OCO3)CC1 (stereo not given) | -7.86% (inactive) | 
CCCCOc1ccc(C(=O)Nc2cccc(-c3nc4ccccc4o3)c2C)cc1 | 3.59% (inactive) | 
O=C(Cn1c(=O)n(Cc2cccs2)c(=O)c2cccnc21)Nc1ccc(F)cc1 | 7.02% (inactive) | 
Oc1c(Cl)cc(Cl)c(Cl)c1Cc1c(O)c(Cl)cc(Cl)c1Cl |  | 14.6 µM (active)
O=S1(=O)N=C(Oc2cccc(Br)c2)c2ccccc21 | -1.46% (inactive) | 
NC(=O)c1ccc(NC(=O)COC(=O)c2c3c(nc4ccccc24)/C(=C\c2ccc4c(c2)OCO4)CCC3)cc1 |  | 14.6 µM (active)
C=CC(COCc1ccccc1)N(CC(=O)OC)S(=O)(=O)c1cc(Br)ccc1OC (stereo not given) | -14.9% (inactive) | 
C[C@H](CO)N1C[C@H](C)[C@@H](CN(C)Cc2ccc(-c3ccccc3)cc2)Oc2ccc(NC(=O)Cn3cnnn3)cc2C1=O | 0.445% (inactive) | 
CN(C)c1nc(N)nc(CSc2ccccn2)n1 | 19.3% (inactive) | 
CC1(C)CCc2cc(S(=O)(=O)N3CCN(c4nc(-c5cccs5)nc5ccccc45)CC3)ccc2O1 | 4.31% (inactive) | 
Cc1ccc(Cn2cc(CCC(=O)NCc3ccc(OC(C)C)cc3)c3ccccc32)cc1 | -1.08% (inactive) | 
Cc1nnc(SCC(=O)N2CCN(c3ccccc3)CC2)n1-c1ccccc1 | -13.8% (inactive) | 
CCOc1ccc2oc(=O)cc(CN3CCN(C(=O)c4ccc(F)cc4)CC3)c2c1 | 11.7% (inactive) | 
COc1ccc(-c2csc(NC(=O)c3ccc(N4C(=O)CCC4=O)cc3)n2)cc1OC | -0.264% (inactive) | 
CC(C)(C)Nc1nc(-c2ccccn2)nc2ccccc12 |  | 20.6 µM (active)
O=C(/C=C/c1ccc(F)cc1)Nc1cccc(S(=O)(=O)Nc2cccc(C(F)(F)F)c2)c1 | -7.06% (inactive) | 
COc1cccc(/C=N/NC(=O)c2[nH]nc3c2CCc2ccccc2-3)c1O | -21.6% (inactive) | 
COc1ccc2[nH]c3nc(SCC(=O)NC4CC4)nnc3c2c1 | 0.184% (inactive) | 
COc1cc(OC)cc(C(=O)Nc2c(C(=O)Nc3ccc(F)cc3)oc3ccccc23)c1 | -7.58% (inactive) | 
Cc1ccc(NC(=O)NC2CCCCC2)cc1S(=O)(=O)N1CCOCC1 | -20.2% (inactive) | 
Cn1nccc1C(=O)NC1CCCc2c1cnn2-c1ccc(F)cc1F (stereo not given) |  | 0.184 µM (active)
Cc1ccc(S(=O)(=O)c2cc3c(=O)n4cccc(C)c4nc3n(CCc3ccccc3)c2=N)cc1C | 3.09% (inactive) | 

SMILES | activity change, negative = inhibition | Potency
COc1ccc(NC(=O)CCN2CCN(CCO)CC2)cc1 | 3.24% (inactive) | 
CC(=O)N1CCCc2cc(S(=O)(=O)CCC(=O)N3CCN(c4ccccc4)CC3)ccc21 | -18.6% (inactive) | 
CCOc1ccc(CNC(=O)CCc2c(C)nn(-c3ccc(N4CCCCC4)nn3)c2C)cc1 | -4.23% (inactive) | 
O=S(=O)(c1ccccc1)c1nc(-c2ccccc2F)oc1NCc1cccnc1 | -22% (inactive) | 
COc1ccc(-c2cn3nc(N4CCC(C(=O)Nc5cccc(C)c5C)CC4)sc3n2)cc1 | 8.32% (inactive) | 
COC(=O)c1c(NC(=O)C2CC(C)=C(C)CC2C(=O)O)sc2c1CCCCC2 (stereo not given) | -3.38% (inactive) | 
O=C(NNC(=S)Nc1ccccc1)c1cccc(S(=O)(=O)N2CCOCC2)c1 | 4.77% (inactive) | 
CCC1([N+](=O)[O-])COC(c2ccc(C)cc2)OC1 (stereo not given) | 8.27% (inactive) | 
CCc1ccc(OCCCn2c(CCCNC(=O)C3CCCCC3)nc3ccccc32)cc1 | 0.143% (inactive) | 
Cc1ccccc1-c1nc2cc(NC(=O)c3cccc(OCCC(C)C)c3)ccc2o1 |  | 6.51 µM (active)
COc1ccc(NC(=O)CN(C)CC(=O)Nc2cccc(C(F)(F)F)c2)cc1 | -28.1% (inactive) | 
CCN(CC)S(=O)(=O)c1ccc(N2CCOCC2)c(NC(=O)C(C)Oc2ccc(F)cc2)c1 (stereo not given) | -0.342% (inactive) | 
CCCN(C(=O)COC(=O)CNS(=O)(=O)c1ccc(NC(C)=O)cc1)C1CCS(=O)(=O)C1 (stereo not given) | 12.7% (inactive) | 
C=CCNC(=O)c1ccccc1NC(=O)c1ccc(Cl)c(S(=O)(=O)Nc2cccc(C)c2C)c1 |  | 9.2 µM (active)
CCCCCCSc1ccc(-c2nc3ccc(Cl)cn3c2NCc2ccccc2)cc1 | 6.14% (inactive) | 
CCNC(=O)c1ccc(OCC(=O)Nc2ccc(F)cc2)c(OC)c1 | 8.83% (inactive) | 
Cc1nn(-c2ccc(F)cc2)c(Cl)c1/C=C(/CCC(=O)O)c1nc2ccccc2s1 | -25% (inactive) | 
CCNC(=O)N(CC)C[C@H]1N[C@@](CC)(C(=O)OC)[C@H]2C(=O)N(Cc3ccccc3)C(=O)[C@@H]12 | 0.165% (inactive) | 
O=C(C1CCN(S(=O)(=O)c2cccs2)CC1)N1CCCCCC1 | 19.6% (inactive) | 
COc1ccc(-c2ccc3ncnc(NCc4cccs4)c3c2)cc1OC | -24.9% (inactive) | 
Fc1ccc2[nH]c3c(N4CCSCC4)ncnc3c2c1 |  | 18.4 µM (active)
COc1ccc(C(CNC(=O)c2ccc(S(=O)(=O)Nc3ccccc3C)cc2)N2CCOCC2)cc1 (stereo not given) | -17.9% (inactive) | 
O=C(Cc1ccc(NC(=O)C2CCCN(C(=O)CCc3ccccc3)C2)cc1)Nc1ccc(C(=O)N2CCOCC2)cc1 (stereo not given) | 2% (inactive) | 
O=C(c1ccc2c(c1)N(Cc1ccccc1)C(=O)c1ccccc1S2(=O)=O)N1CCCC1 | -12.5% (inactive) | 
CC(=O)NC(c1cccs1)c1cc(Br)c2cccnc2c1O (stereo not given) | -1.64% (inactive) | 

SMILES | activity change, negative = inhibition | Potency
COc1ccc(NS(=O)(=O)c2ccc(NC(=O)c3ccc(N(C)S(C)(=O)=O)cc3)cc2)cc1 |  | 16.4 µM (active)
O=C(NCc1cccnc1)C(=O)NCC(c1cccnc1)N1CCN(c2ccccc2)CC1 (stereo not given) | 2.8% (inactive) | 
C=CC[C@@H](CC(=O)N[C@H](CO)Cc1ccccc1)C(=O)N[C@H](C)COC(=O)[C@@H](CC=C)Cc1ccc(F)cc1 | -13% (inactive) | 
CSc1ncc(Sc2ccccc2)c(C(=O)O)n1 | 0.799% (inactive) | 
CCCCNS(=O)(=O)c1ccc2nc(SCC(=O)Nc3cc(C)cc(C)c3)[nH]c2c1 |  | 13 µM (active)
CC(C)Cc1ccc(S(=O)(=O)N2CCN(C(=O)c3ccco3)CC2)cc1 |  | 18.4 µM (active)
O=C(Nc1ccc(F)cc1)c1ccc(S(=O)(=O)NCc2cccnc2)cc1 |  | 18.4 µM (active)
COc1cc(CN(CC2CCCO2)C(=O)c2ccccc2F)cc(OC)c1OC (stereo not given) | -4.81% (inactive) | 
O=C(CCn1ccc2cc(S(=O)(=O)N3CCCC3)ccc21)NCc1cccc(Cl)c1 | -6.98% (inactive) | 
C/C(=N\NC(=O)Cc1ccc(F)cc1)c1ccc(F)cc1 | -2.05% (inactive) | 
O=C(CNC(=O)c1ccccc1)OC(C(=O)Nc1cc([N+](=O)[O-])ccc1F)c1ccccc1 (stereo not given) | 17.1% (inactive) | 
CN(C)c1nc(N)nc(Cn2nnc(-c3ccc(C(F)(F)F)cc3)n2)n1 | 0.318% (inactive) | 
COc1ccc(C/C(C)=N/NC(=O)c2ccncc2)cc1 | 9.67% (inactive) | 
CCCN(CC(=O)Nc1ccccc1C)C(=O)c1ccc(OCC(=O)N2CCOCC2)c(OCC)c1 | 1.1% (inactive) | 
COc1ccc(OC)c(NC(=O)CSc2nc3ccccc3nc2N2CCCCC2)c1 | -8.4% (inactive) | 
CC(C)OCCCNC(=O)c1cc(Sc2ccc(F)cc2)nc2ccccc12 | -13.6% (inactive) | 
CC(=O)N1c2ccc(S(=O)(=O)N3CCCC(C(=O)Nc4cccc(Cl)c4)C3)cc2CC1C (stereo not given) |  | 6.51 µM (active)
CC(C)(C)NC(=O)NC(=O)COC(=O)Cc1c(F)cccc1Cl | -0.296% (inactive) | 
COc1cccc(CNS(=O)(=O)c2ccc3c(c2)CC(C)N3C(=O)C2CCC2)c1 (stereo not given) |  | 11.6 µM (active)
CCCS(=O)(=O)N1CCCC(C(=O)N2CCN(c3ccccc3)CC2)C1 (stereo not given) | 7.07% (inactive) | 
O=C1c2ccccc2[C@@H]2C[C@@H](O)[C@H](Nc3ccccc3Cl)CCN12 | -2.43% (inactive) | 
CC1CCN(S(=O)(=O)c2ccc3c(ccn3CCC(=O)NCc3ccc(N(C)C)cc3)c2)CC1 | -6.81% (inactive) | 
C=CCn1c(SCc2cccc(F)c2)nc2cc(C(=O)N3CCC(C(N)=O)CC3)ccc2c1=O | 3.26% (inactive) | 
O=C(N[C@@H]1C/C=C\C[C@@H](CC(=O)N(CCO)Cc2ccccc2)C(=O)N[C@H](Cc2ccccc2)COC1=O)OCC1c2ccccc2-c2ccccc21 | -2.23% (inactive) | 
CC1CN(C(=O)N2CCC(C(=O)NCc3cccs3)CC2)c2ccccc2O1 (stereo not given) | -14% (inactive) | 

SMILES | activity change, negative = inhibition | Potency
COc1ccc(-c2c(-c3cc(OC)cc(OC)c3)n(C)c3ccc(-c4ccn[nH]4)cc23)cc1 |  | 11.6 µM (active)
C[n+]1ccc(/C=C/c2c[nH]c3ccccc23)cc1 |  | 0.82 µM (active)
COCc1cc(=O)n2[nH]c(C)c(-c3ccccc3)c2n1 | -21.7% (inactive) | 
CCCCN1CC(COc2ccccc2)Oc2cccc(F)c2S1(=O)=O (stereo not given) | -1.14% (inactive) | 
COC(=O)c1cccc(N2C(=O)C3C4C=CC(CC4)C3C2=O)c1 (stereo not given) | 0.177% (inactive) | 
O=C(Cn1cc(SCc2ccccc2)c2ccccc21)N1CCCCC1 | 4.37% (inactive) | 
COc1cc(C(=O)N2CCN(S(=O)(=O)c3ccc(C(C)C)cc3)CC2)ccc1OCC(=O)N1CCOCC1 | 2.4% (inactive) | 
O=[N+]([O-])c1ccccc1/C=C/CN1CCCC(CO)C1 (stereo not given) | -4.92% (inactive) | 
Cc1nc2ccccc2c(C)c1C(=O)c1ccc(F)cc1 | 10% (inactive) | 
COc1ccc(-c2nc(=N)sn2-c2ccccc2)cc1 | 24% (inactive) | 
Cc1cccc(NS(=O)(=O)c2ccc(C)c(C(=O)NCc3cccnc3)c2)c1 | -31.3% (inactive) | 
COc1cc(C(=O)N(C)Cc2cccc(OC)c2OC)ccc1OCC(=O)Nc1cccc(C(F)(F)F)c1 |  | 25.9 µM (active)
COc1ccc2ncc3c(-c4ccc(C)c(C)c4)nn(CC(=O)NC4CCCC4)c3c2c1 | -4.68% (inactive) | 
COc1ccc(-c2noc(CCC(=O)N(C)c3ccccc3C)n2)cc1 |  | 20.6 µM (active)
Cn1nc(-c2ccccc2)c(CO)c1Sc1ccccc1 |  | 25.9 µM (active)
Cc1ccccc1NC(=O)CSC(=O)c1ccccc1 |  | inactive
O=C(Nc1cccc(S(=O)(=O)N2CCCC2)c1)c1cncc(Br)c1 | -20.7% (inactive) | 
Cc1cc2c(s1)c1cnn(Cc3cc(F)c(Cl)cc3Cl)c(=O)c1n2C | 5.03% (inactive) | 
CCn1cc2nc(SCc3cccc(F)c3)n(CCc3ccccc3)c(=O)c2n1 |  | 23.1 µM (active)
Cc1nc2ccccc2c(C(=O)O)c1-c1ccccn1 | 0.203% (inactive) | 
O=C(Nc1ccc(Cl)cc1)c1cccc(OC(=S)N2CCOCC2)c1 |  | 23.1 µM (active)
COc1ccccc1CNC(=O)C(Cc1ccccc1)NS(=O)(=O)c1ccc2c(c1)oc(=O)n2C (stereo not given) | 18.2% (inactive) | 
Clc1ccc(CSc2nncn3c2cc2occc23)cc1 | -25.8% (inactive) | 
COc1ccc(S(=O)(=O)N2CCOCC2)cc1NC(=O)Cc1c(F)cccc1Cl | -7.15% (inactive) | 
CC(C)[C@@H](C(=O)OCC(=O)c1ccc2c(c1)NC(=O)CO2)N1C(=O)c2ccccc2C1=O | -8% (inactive) | 
